Reference: PubChem BioAssay AID1159580 (chemical genetic matrix, 2015)
In all, about 5,500 compounds went through this assay and about 2,000 (36%) were called active. Inconclusive results (about 18%) are left out. Cut-off read from the data, not from the text of the source: active = normalized growth mostly below about 0.91 (no sharp cut-off); inconclusive = no clear call, values can overlap the other calls; inactive = mostly above about 0.92. The list shows a part of the results.

Test: chemical genetic growth profiling, strain panel (AID 1159580);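 note: tested at 20 µM; growth read once vehicle control cultures reached saturation at 30 °C; 1 = growth at the plate median or of vehicle wells; lower values mean less growth of the strain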
Conditions: growth OD

Measured: normalized growth

Nc1ccc(C(=O)O)cc1
inactive: S. cerevisiae deletion strains, locus YJR066W, strain TOR1, hits give low values 0.968 | S. cerevisiae deletion strains, locus YJR075W, strain HOC1, hits give low values 1.01 | S. cerevisiae deletion strains, locus YKL009W, strain mrt4, hits give low values 1.02 | S. cerevisiae deletion strains, locus YKL068W, hits give low values 0.993 | S. cerevisiae deletion strains, locus YKL085W, strain MDH1 (second series), hits give low values 0.998 | S. cerevisiae deletion strains, locus YKL085W, strain MDH1, hits give low values 0.998 | S. cerevisiae deletion strains, locus YKL160W, strain elf1, hits give low values 1.03 | S. cerevisiae deletion strains, locus YKL190W, strain CNB1, hits give low values 0.996 | S. cerevisiae deletion strains, locus YKR001C, strain vps1, hits give low values 1.01 | S. cerevisiae deletion strains, locus YKR026C, strain gcn3, hits give low values 1.04 | S. cerevisiae deletion strains, locus YKR091W, strain srl3, hits give low values 1.02 | S. cerevisiae deletion strains, locus YLL001W, strain dnm1, hits give low values 1.03 | S. cerevisiae deletion strains, locus YLL026W, hits give low values 1.04 | S. cerevisiae deletion strains, locus YLL041C, strain sdh2, hits give low values 1.02 | S. cerevisiae deletion strains, locus YLR027C, strain aat2, hits give low values 1.02 | S. cerevisiae deletion strains, locus YLR039C, strain RIC1, hits give low values 0.996 | S. cerevisiae deletion strains, locus YLR058C, strain SHM2, hits give low values 1.01 | S. cerevisiae deletion strains, locus YLR102C, strain apc9, hits give low values 1.01 | S. cerevisiae deletion strains, locus YLR113W, strain HOG1, hits give low values 1.01 | S. cerevisiae deletion strains, locus YLR221C, strain rsa3, hits give low values 1.02 | S. cerevisiae deletion strains, locus YLR258W, strain gsy2, hits give low values 1.01 | S. cerevisiae deletion strains, locus YLR262C, strain YPT6 (second series), hits give low values 1.02 | S. cerevisiae deletion strains, locus YLR262C, strain YPT6, hits give low values 1.07 | S. cerevisiae deletion strains, locus YLR268W, strain sec22, hits give low values 1.02 | S. cerevisiae deletion strains, locus YLR320W, strain mms22, hits give low values 1.01 | S. cerevisiae deletion strains, locus YLR330W, strain CHS5, hits give low values 1.01 | S. cerevisiae deletion strains, locus YLR342W, strain FKS1 (second series), hits give low values 1.02 | S. cerevisiae deletion strains, locus YLR342W, strain FKS1, hits give low values 1.05 | S. cerevisiae deletion strains, locus YLR357W, strain rsc2, hits give low values 1.03 | S. cerevisiae deletion strains, locus YLR370C, strain arc18, hits give low values 1.02 | S. cerevisiae deletion strains, locus YLR371W, strain rom2, hits give low values 1.01 | S. cerevisiae deletion strains, locus YLR384C, strain iki3, hits give low values 1.01 | S. cerevisiae deletion strains, locus YLR418C, strain cdc73, hits give low values 1.03 | S. cerevisiae deletion strains, locus YML016C, strain PPZ1, hits give low values 1.01 | S. cerevisiae deletion strains, locus YML032C, strain rad52, hits give low values 1.01 | S. cerevisiae deletion strains, locus YML120C, strain ndi1, hits give low values 1.04 | S. cerevisiae deletion strains, locus YML124C, strain tub3, hits give low values 1.01 | S. cerevisiae deletion strains, locus YMR058W, strain fet3, hits give low values 1.04 | S. cerevisiae deletion strains, locus YMR078C, strain ctf18, hits give low values 1.02 | S. cerevisiae deletion strains, locus YMR125W, strain sto1, hits give low values 1.01 | S. cerevisiae deletion strains, locus YMR129W, hits give low values 1.03 | S. cerevisiae deletion strains, locus YMR205C, strain PFK2, hits give low values 1.03 | S. cerevisiae deletion strains, locus YMR223W, strain ubp8, hits give low values 1.01 | S. cerevisiae deletion strains, locus YMR231W, strain pep5, hits give low values 1.02 | S. cerevisiae deletion strains, locus YMR263W, strain SAP30, hits give low values 1 | S. cerevisiae deletion strains, locus YMR307W, strain GAS1, hits give low values 1.05 | S. cerevisiae deletion strains, locus YNL067W, strain RPL9B, hits give low values 1 | S. cerevisiae deletion strains, locus YNL071W, strain lat1, hits give low values 1.01 | S. cerevisiae deletion strains, locus YNL183C, strain NPR1, hits give low values 0.953 | S. cerevisiae deletion strains, locus YNL209W, strain ssb2, hits give low values 1.02 | S. cerevisiae deletion strains, locus YNL233W, strain BNI4, hits give low values 1.01 | S. cerevisiae deletion strains, locus YNL248C, strain rpa49, hits give low values 1.05 | S. cerevisiae deletion strains, locus YNL250W, strain rad50, hits give low values 1.01 | S. cerevisiae deletion strains, locus YNL271C, strain bni1, hits give low values 1.03 | S. cerevisiae deletion strains, locus YNL298W, strain CLA4, hits give low values 1.01 | S. cerevisiae deletion strains, locus YNL307C, strain MCK1, hits give low values 1.01 | S. cerevisiae deletion strains, locus YNL322C, strain KRE1 (second series), hits give low values 1.01 | S. cerevisiae deletion strains, locus YNR049C, strain mso1, hits give low values 1.02 | S. cerevisiae deletion strains, locus YNR052C, strain pop2, hits give low values 1 | S. cerevisiae deletion strains, locus YOL006C, strain TOP1, hits give low values 1.06 | S. cerevisiae deletion strains, locus YOL012C, strain htz1 2.07 | S. cerevisiae deletion strains, locus YOL147C, strain pex11, hits give low values 1.01 | S. cerevisiae deletion strains, locus YOR001W, strain rrp6, hits give low values 1.05 | S. cerevisiae deletion strains, locus YOR061W, strain CKA2, hits give low values 1.01 | S. cerevisiae deletion strains, locus YOR069W, strain VPS5, hits give low values 1.01 | S. cerevisiae deletion strains, locus YOR070C, strain gyp1, hits give low values 1.01 | S. cerevisiae deletion strains, locus YOR080W, strain dia2, hits give low values 1.04 | S. cerevisiae deletion strains, locus YOR083W, strain WHI5, hits give low values 1.05 | S. cerevisiae deletion strains, locus YOR106W, strain vam3, hits give low values 1.04 | S. cerevisiae deletion strains, locus YOR136W, strain idh2, hits give low values 1.02 | S. cerevisiae deletion strains, locus YOR144C, strain elg1, hits give low values 1.01 | S. cerevisiae deletion strains, locus YOR184W, strain ser1, hits give low values 1.02 | S. cerevisiae deletion strains, locus YOR231W, strain MKK1, hits give low values 1.01 | S. cerevisiae deletion strains, locus YOR265W, strain rbl2, hits give low values 1.01 | S. cerevisiae deletion strains, locus YOR270C, strain vph1, hits give low values 1.07 | S. cerevisiae deletion strains, locus YOR290C, strain snf2, hits give low values 1.01 | S. cerevisiae deletion strains, locus YOR316C, strain cot1, hits give low values 1.01 | S. cerevisiae deletion strains, locus YPL051W, strain arl3, hits give low values 1.04 | S. cerevisiae deletion strains, locus YPL078C, strain atp4, hits give low values 1.05 | S. cerevisiae deletion strains, locus YPL106C, strain sse1, hits give low values 1.03 | S. cerevisiae deletion strains, locus YPL240C, strain hsp82, hits give low values 1.01 | S. cerevisiae deletion strains, locus YPL256C, strain CLN2, hits give low values 1.02 | S. cerevisiae deletion strains, locus YPR119W, strain clb2, hits give low values 1 | S. cerevisiae deletion strains, locus YPR141C, strain kar3, hits give low values 1.01 | S. cerevisiae deletion strains, locus YPR163C, strain tif3, hits give low values 1.02 | S. cerevisiae deletion strains, locus YPR167C, strain met16, hits give low values 1.02 | S. cerevisiae deletion strains, strain wtn01, hits give low values 1.02 | S. cerevisiae strains, strain wild type, hits give low values 1
